Laboratory results published in PubChem BioAssay AID1159580 (chemical genetic matrix, 2015).
Hit rate of the full screen: of about 5,500 compounds, about 2,000 (36%) were called active. Roughly 18% stayed inconclusive and do not appear here. Cut-off read from the data, not from the text of the source: active = normalized growth mostly below about 0.91 (no sharp cut-off); inconclusive = no clear call, values can overlap the other calls; inactive = mostly above about 0.92. The list shows a part of the results.

Assay: chemical genetic growth profiling, strain panel (AID 1159580);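 note: tested at 20 µM; growth read once vehicle control cultures reached saturation at 30 °C; 1 = growth at the plate median or of vehicle wells; lower values mean less growth of the strain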
Conditions: S. cerevisiae deletion strains, growth OD

Measured: normalized growth

COc1ccc(/C=C2/C(=O)Nc3ccccc32)cc1
inactive: locus YBR136W, strain MEC1, active compounds read low 0.894 | locus YBR160W, strain CDC28, active compounds read low 0.899 | locus YDL028C, strain MPS1, active compounds read low 0.896 | locus YDL214C, strain PRR2, active compounds read low 0.84 | locus YDR054C, strain cdc34, active compounds read low 0.917 | locus YDR477W, strain SNF1, active compounds read low 0.762 | locus YER123W, strain YCK3, active compounds read low 0.858 | locus YER133W, strain GLC7, active compounds read low 0.777 | locus YFL029C, strain CAK1, active compounds read low 0.879 | locus YFR019W, strain FAB1, active compounds read low 0.887 | locus YGR040W, strain KSS1, active compounds read low 0.776 | locus YGR052W, strain FMP48, active compounds read low 0.836 | locus YGR092W, strain DBF2, active compounds read low 0.733 | locus YHR079C, strain IRE1, active compounds read low 0.686 | locus YHR082C, strain KSP1, active compounds read low 0.827 | locus YHR205W, strain SCH9, active compounds read low 0.577 | locus YJL095W, strain BCK1, active compounds read low 0.774 | locus YJL128C, strain PBS2, active compounds read low 0.839 | locus YJL157C, strain FAR1, active compounds read low 0.83 | locus YJR066W, strain TOR1 (second series), active compounds read low 0.692 | locus YJR066W, strain TOR1, active compounds read low 0.729 | locus YKL048C, strain ELM1, active compounds read low 0.887 | locus YKL067W, strain YNK1, active compounds read low 0.89 | locus YKL101W, strain HSL1, active compounds read low 0.906 | locus YKL203C, strain TOR2, active compounds read low 0.859 | locus YLR133W, strain CKI1, active compounds read low 0.845 | locus YML070W, strain DAK1, active compounds read low 0.859 | locus YMR205C, strain PFK2 (second series), active compounds read low 0.866 | locus YNL020C, strain ARK1, active compounds read low 0.841 | locus YNL183C, strain NPR1, active compounds read low 0.821 | locus YNL222W, strain SSU72, active compounds read low 0.894 | locus YNL307C, strain MCK1 (second series), active compounds read low 0.873 | locus YOL136C, strain PFK27, active compounds read low 0.825 | locus YOR061W, strain CKA2, active compounds read low 0.861 | locus YOR119C, strain RIO1, active compounds read low 0.899 | locus YOR231W, strain MKK1, active compounds read low 0.877 | locus YPL031C, strain PHO85, active compounds read low 0.748 | locus YPL153C, strain RAD53, active compounds read low 0.788 | locus YPL204W, strain HRR25, active compounds read low 0.708 | locus YPR025C, strain CCL1, active compounds read low 0.912 | locus YPR111W, strain DBF20, active compounds read low 0.89
active: locus YAR019C, strain CDC15, active compounds read low 0.877 | locus YBL105C, strain PKC1, active compounds read low 0.884 | locus YBR135W, strain CKS1, active compounds read low 0.89 | locus YDL017W, strain CDC7, active compounds read low 0.893 | locus YDL101C, strain DUN1, active compounds read low 0.909 | locus YDL108W, strain KIN28, active compounds read low 0.892 | locus YDL132W, strain cdc53, active compounds read low 0.873 | locus YDR052C, strain DBF4, active compounds read low 0.898 | locus YDR226W, strain ADK1, active compounds read low 0.867 | locus YFL009W, strain cdc4, active compounds read low 0.868 | locus YFR003C, strain YPI1, active compounds read low 0.885 | locus YFR028C, strain CDC14, active compounds read low 0.871 | locus YHR030C, strain SLT2, active compounds read low 0.667 | locus YIL147C, strain SLN1, active compounds read low 0.892 | locus YJR016C, strain ILV3, active compounds read low 0.878 | locus YKL193C, strain SDS22, active compounds read low 0.877 | locus YLR113W, strain HOG1, active compounds read low 0.758 | locus YLR403W, strain SFP1, active compounds read low 0.652 | locus YMR001C, strain CDC5, active compounds read low 0.88 | locus YMR277W, strain FCP1, active compounds read low 0.867 | locus YNL006W, strain LST8, active compounds read low 0.895 | locus YNL161W, strain CBK1, active compounds read low 0.874 | locus YNL207W, strain RIO2, active compounds read low 0.866 | locus YOL078W, strain AVO1, active compounds read low 0.879 | locus YOR329C, strain SCD5, active compounds read low 0.891 | locus YPL209C, strain IPL1, active compounds read low 0.894 | locus YPL256C, strain CLN2, active compounds read low 0.691 | locus YPR106W, strain ISR1, active compounds read low 0.892 | strain NNK1, active compounds read low 0.866 | strain TSCII, active compounds read low 0.863
